This note sets out measurements from ChEMBL document CHEMBL1961873, “Compounds: GSK PKIS; Assays: Nanosyn kinase panel” (2012).

Experiment [1] deals with Serine/threonine-protein kinase 26 (Homo sapiens) (UniProt Q9P289). The conditions noted are these: at 1 µM.
Experiment [2] concerns the target Serine/threonine-protein kinase PAK 1 (Homo sapiens) (UniProt Q13153). The conditions noted are these: at 0.1 µM.
For experiment [3] the target is unchanged. The conditions noted are these: at 1 µM.
The target of experiment [4] is Serine/threonine-protein kinase PAK 2 (Homo sapiens) (UniProt Q13177). The conditions noted are these: at 0.1 µM.
Serine/threonine-protein kinase PAK 2 (Homo sapiens), sequence (Q13177 whole entry): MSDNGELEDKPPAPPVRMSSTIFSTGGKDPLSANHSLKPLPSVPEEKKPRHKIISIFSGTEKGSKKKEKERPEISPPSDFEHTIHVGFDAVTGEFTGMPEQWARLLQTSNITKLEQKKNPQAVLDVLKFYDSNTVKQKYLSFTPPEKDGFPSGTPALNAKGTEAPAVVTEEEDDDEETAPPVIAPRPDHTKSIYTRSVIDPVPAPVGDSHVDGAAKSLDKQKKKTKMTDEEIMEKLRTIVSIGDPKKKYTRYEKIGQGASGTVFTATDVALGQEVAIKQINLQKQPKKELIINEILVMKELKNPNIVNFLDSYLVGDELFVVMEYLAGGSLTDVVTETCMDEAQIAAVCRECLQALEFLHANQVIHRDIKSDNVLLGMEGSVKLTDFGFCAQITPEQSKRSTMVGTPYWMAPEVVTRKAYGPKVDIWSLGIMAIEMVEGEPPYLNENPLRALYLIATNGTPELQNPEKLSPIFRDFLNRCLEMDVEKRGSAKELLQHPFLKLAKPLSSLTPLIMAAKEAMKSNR
For experiment [5] the target is unchanged. The conditions noted are these: at 1 µM.
Experiment [6] addresses Serine/threonine-protein kinase PAK 3 (Homo sapiens) (UniProt O75914). The conditions noted are these: at 0.1 µM.
The target is the same in experiment [7]. The conditions noted are these: at 1 µM.
The target of experiment [8] is Serine/threonine-protein kinase PAK 5 (Homo sapiens) (UniProt Q9P286). The conditions noted are these: at 0.1 µM.
Serine/threonine-protein kinase PAK 5 (Homo sapiens), sequence (Q9P286 whole entry, looked up): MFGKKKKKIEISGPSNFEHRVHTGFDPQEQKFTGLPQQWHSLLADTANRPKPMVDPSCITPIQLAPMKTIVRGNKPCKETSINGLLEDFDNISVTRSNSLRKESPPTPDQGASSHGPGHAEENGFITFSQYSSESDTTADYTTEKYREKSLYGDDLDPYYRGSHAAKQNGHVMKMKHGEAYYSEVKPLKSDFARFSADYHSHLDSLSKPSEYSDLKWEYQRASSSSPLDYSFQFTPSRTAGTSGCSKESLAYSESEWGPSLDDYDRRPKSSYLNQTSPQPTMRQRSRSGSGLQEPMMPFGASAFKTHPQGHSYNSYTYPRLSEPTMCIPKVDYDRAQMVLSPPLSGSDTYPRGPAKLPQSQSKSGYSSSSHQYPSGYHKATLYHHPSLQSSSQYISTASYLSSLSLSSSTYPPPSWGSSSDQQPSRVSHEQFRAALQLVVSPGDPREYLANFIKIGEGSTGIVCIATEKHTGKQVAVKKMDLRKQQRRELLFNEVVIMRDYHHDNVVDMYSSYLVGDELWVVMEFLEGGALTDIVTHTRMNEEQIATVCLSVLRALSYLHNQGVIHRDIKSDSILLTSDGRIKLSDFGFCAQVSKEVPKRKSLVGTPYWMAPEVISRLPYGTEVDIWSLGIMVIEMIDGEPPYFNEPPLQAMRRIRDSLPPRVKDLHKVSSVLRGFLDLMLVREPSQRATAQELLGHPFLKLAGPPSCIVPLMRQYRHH
Experiment [9] has the same target. The conditions noted are these: at 1 µM.
Experiment [10] concerns the target Serine/threonine-protein kinase PAK 6 (Homo sapiens) (UniProt Q9NQU5). The conditions noted are these: at 0.1 µM.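 Further: mean PAK6 inhibition reported from the GSK PKIS screen.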

Molecules are shown by their SMILES.

What is called inhibition is the relative decrease from the control value, in per cent.

Serine/threonine-protein kinase 26 (Homo sapiens), sequence (Q9P289 2-416 limits assumed): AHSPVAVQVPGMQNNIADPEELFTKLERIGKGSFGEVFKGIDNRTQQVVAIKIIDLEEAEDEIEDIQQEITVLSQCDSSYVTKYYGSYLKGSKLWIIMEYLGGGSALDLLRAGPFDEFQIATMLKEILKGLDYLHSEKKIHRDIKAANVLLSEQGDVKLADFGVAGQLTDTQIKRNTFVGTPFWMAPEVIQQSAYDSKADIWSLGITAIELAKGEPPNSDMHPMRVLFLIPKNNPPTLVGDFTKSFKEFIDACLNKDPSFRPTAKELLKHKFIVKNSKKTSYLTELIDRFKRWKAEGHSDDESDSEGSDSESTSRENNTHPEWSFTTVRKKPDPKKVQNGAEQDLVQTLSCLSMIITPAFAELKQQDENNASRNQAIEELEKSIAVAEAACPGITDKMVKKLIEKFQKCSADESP
Serine/threonine-protein kinase PAK 3 (Homo sapiens), sequence (O75914 whole entry, looked up): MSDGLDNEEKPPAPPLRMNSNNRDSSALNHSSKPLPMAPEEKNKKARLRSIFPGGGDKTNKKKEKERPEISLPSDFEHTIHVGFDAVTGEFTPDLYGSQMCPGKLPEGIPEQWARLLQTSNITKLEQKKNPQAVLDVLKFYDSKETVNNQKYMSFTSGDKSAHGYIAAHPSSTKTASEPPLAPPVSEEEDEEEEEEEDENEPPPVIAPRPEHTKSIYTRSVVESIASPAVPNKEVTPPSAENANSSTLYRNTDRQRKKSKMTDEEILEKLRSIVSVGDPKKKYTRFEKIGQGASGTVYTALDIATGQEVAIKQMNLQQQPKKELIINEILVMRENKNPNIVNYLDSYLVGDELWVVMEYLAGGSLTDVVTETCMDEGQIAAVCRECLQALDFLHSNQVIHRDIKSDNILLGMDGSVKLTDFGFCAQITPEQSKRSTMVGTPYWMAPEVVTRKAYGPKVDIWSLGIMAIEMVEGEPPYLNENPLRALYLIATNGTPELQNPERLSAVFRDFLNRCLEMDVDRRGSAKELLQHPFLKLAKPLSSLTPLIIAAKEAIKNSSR
Serine/threonine-protein kinase PAK 1 (Homo sapiens), sequence (Q13153 whole entry): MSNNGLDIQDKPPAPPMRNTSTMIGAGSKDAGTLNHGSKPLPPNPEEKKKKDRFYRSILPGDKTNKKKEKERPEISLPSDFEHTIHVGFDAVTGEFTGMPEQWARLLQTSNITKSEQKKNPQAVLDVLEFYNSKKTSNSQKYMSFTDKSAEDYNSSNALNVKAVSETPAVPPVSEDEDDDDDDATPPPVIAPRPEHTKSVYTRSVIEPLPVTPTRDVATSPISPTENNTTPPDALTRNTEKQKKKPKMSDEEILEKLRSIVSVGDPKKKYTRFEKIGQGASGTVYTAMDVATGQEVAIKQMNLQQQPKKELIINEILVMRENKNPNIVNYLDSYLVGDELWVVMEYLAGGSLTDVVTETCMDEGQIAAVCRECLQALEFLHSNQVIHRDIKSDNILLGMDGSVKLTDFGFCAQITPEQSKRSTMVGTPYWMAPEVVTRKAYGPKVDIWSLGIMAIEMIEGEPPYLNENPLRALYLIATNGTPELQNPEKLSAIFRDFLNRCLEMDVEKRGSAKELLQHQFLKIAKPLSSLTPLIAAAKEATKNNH
Serine/threonine-protein kinase PAK 6 (Homo sapiens), sequence (Q9NQU5 whole entry, looked up): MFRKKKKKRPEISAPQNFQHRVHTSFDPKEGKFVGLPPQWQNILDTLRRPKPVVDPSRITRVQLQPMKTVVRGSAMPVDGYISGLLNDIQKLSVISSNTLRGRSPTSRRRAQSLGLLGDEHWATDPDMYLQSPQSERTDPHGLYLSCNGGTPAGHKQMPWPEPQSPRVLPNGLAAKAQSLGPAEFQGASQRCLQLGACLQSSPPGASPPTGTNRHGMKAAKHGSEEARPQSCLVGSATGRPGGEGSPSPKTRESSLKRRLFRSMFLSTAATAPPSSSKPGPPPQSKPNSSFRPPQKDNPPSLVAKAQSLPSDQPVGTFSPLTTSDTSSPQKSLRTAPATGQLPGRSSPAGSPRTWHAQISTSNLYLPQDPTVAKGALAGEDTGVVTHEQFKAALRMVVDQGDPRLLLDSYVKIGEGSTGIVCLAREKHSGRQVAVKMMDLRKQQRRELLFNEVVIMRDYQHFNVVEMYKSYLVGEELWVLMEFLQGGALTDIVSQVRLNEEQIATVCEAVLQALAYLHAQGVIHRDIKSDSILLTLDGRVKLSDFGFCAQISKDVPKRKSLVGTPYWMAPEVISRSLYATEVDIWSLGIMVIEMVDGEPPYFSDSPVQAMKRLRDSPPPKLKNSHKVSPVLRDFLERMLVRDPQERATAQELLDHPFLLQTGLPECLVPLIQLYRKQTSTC

As for `COc1ccc2ncn(-c3cc(O[C@H](C)c4ccccc4Cl)c(C(N)=O)s3)c2c1`, the inhibition in [1] is -5.03%; in [2] it was 3.16%; in [3], 7.26%; in experiment [4] it was 1.84%; in experiment [5] it was 1.19%; in experiment [6] it was 5.49%. The inhibition was 6.75% in [7], 1.71% in [8], 3.63% in experiment [9] and -3.39% in experiment [10].

Consider `CN(c1ccc(NC(=O)Nc2c(Cl)cccc2Cl)cc1)c1ccnc(Nc2cccc(CS(C)(=O)=O)c2)n1`, for which the inhibition in experiment [1] was -3.71%; in experiment [2] it was -0.06%; in experiment [3], 2.17%; in experiment [4] it was 1.79%; in [5], 1.61%; in experiment [6], 1.56%. Also, the inhibition came out at 1.38% in experiment [7], 4.31% in [8], 11.9% in experiment [9] and 7.14% in [10].

In the case of `CS(=O)(=O)CCNCc1cc(-c2cc3c(Nc4ccc(OCc5cccc(F)c5)c(Cl)c4)ncnc3s2)cs1`, the inhibition in experiment [1] is -1.71%; in [2], 10.9%; in experiment [3], 9.09%; in [4] it was 2.13%; in experiment [5] it was 3.83%; in experiment [6], 4.86%. In addition, the inhibition is 7.41% in experiment [7], 5.61% in [8], 3.34% in [9] and -6.6% in experiment [10].

In the case of `O=C(Nc1n[nH]c2cc(-c3cc(F)ccc3F)ccc12)C1CC1`, the inhibition in experiment [1] is -1.14%; in [2] it was 5.03%; in experiment [3], 5.57%; in experiment [4], 0.42%; in [5], 2.22%; in experiment [6] it was 2.86%. Further, the inhibition in experiment [7] is 2.97%; in [8] it was 3.42%; in [9] it was -2.05%; in experiment [10], 2.84%.

For the compound `O=C(Nc1n[nH]c2nc(-c3ccco3)ccc12)C1CC1`, the inhibition was 1.1% in [1]; 0.35% in experiment [2]; 1.74% in experiment [3]; 0.42% in experiment [4]; -0.03% in experiment [5]; 0.51% in [6]. The inhibition was 0.64% in experiment [7], 5.55% in [8], 3.74% in experiment [9] and 6.27% in experiment [10].

For `Fc1ccc(-c2ncn(C3CCNCC3)c2-c2ccnc(Oc3ccc(F)c(F)c3)n2)cc1`, the inhibition in [1] came out at 5.23%; in experiment [2], 5.03%; in [3] it was 4.33%; in experiment [4] it was 0.93%; in experiment [5], 1.83%; in [6], 4.91%. Besides, the inhibition turned out to be 5.71% in [7], 1.64% in experiment [8] and 0.29% in [9].

As for `O=C1Nc2ccc(I)cc2C1=Cc1cc(Br)c(O)c(Br)c1`, the inhibition came to 8.78% in experiment [1]; 7.31% in experiment [2]; 11.5% in experiment [3]; 1.87% in experiment [4]; 1.49% in experiment [5]; 3.52% in [6]. For the same compound, the inhibition is 5.78% in [7], 9.36% in experiment [8] and 10.2% in [9].

As to `Fc1ccc(-c2c(-c3ccncc3)nc3n2CCS3)cc1`, the inhibition is 1.66% in [1]; 6.15% in experiment [2]; -0.03% in experiment [3]; -0.52% in experiment [4]; 0.49% in [5]; 2.55% in [6]. In addition, the inhibition is 3.16% in experiment [7], 1.47% in experiment [8], 3.62% in [9] and 1.52% in experiment [10].

Regarding `Fc1ccc(-c2ncn(C3CCNCC3)c2-c2ccnc(Oc3ccc4c(c3)OCO4)n2)cc1`, the inhibition in experiment [1] was -0.15%; in [2] it was 6.43%; in experiment [3], 8.06%; in experiment [4], 2.45%; in experiment [5], 2.56%; in [6], 6.04%. For the same compound, the inhibition came out at 6.56% in experiment [7], 1.45% in [8], 2.03% in experiment [9] and 1.43% in experiment [10].

For the compound `NS(=O)(=O)c1ccc(N/N=C2\C(=O)Nc3ccc(-c4cnco4)cc32)cc1`, the inhibition in [1] came out at 11.1%; in experiment [2], 2.52%; in experiment [3], 3.12%; in experiment [4], 0.33%; in experiment [5] it was 0.86%; in experiment [6], 1.7%. Also, the inhibition in experiment [7] is 2.52%; in [8], 0.27%; in [9], -0.09%.

As for `c1ccc(Oc2ccc(Nc3ncc(-c4ccccc4)o3)cc2)cc1`, the inhibition in [1] is 0.79%; in experiment [2] it was -1.14%; in experiment [3] it was 6.59%; in experiment [4], 0.5%; in experiment [5] it was -0.36%; in experiment [6] it was 0.64%. Moreover, the inhibition is 0.63% in experiment [7], -0.61% in [8], 2.2% in experiment [9] and -2.49% in experiment [10].

As to `COC(=O)Nc1nc2ccc(Sc3ccc(NC(=O)Nc4cc(C(F)(F)F)ccc4F)cc3)cc2[nH]1`, the inhibition in experiment [1] is -1.61%; in experiment [2] it was -1.15%; in experiment [3], -1.32%; in experiment [4], 10.8%; in experiment [5] it was 0.18%; in experiment [6], -0.08%. For the same compound, the inhibition in experiment [7] is 0.83%; in experiment [8] it was 6.86%; in experiment [9], -2.02%; in experiment [10] it was -4.57%.

Consider `O=C(Nc1ccc(Oc2ccc3[nH]c(NC(=O)c4ccccc4)nc3c2)cc1)Nc1cc(C(F)(F)F)ccc1F`, for which the inhibition is -0.48% in [1]; 5.49% in [2]; 5.94% in experiment [3]; 2.09% in experiment [4]; 2.3% in experiment [5]; 2.23% in experiment [6]. Besides, the inhibition in [7] came out at 2.99%; in experiment [8], 3.8%; in [9], 4.86%.

As for `COc1cc(Nc2ncc(-c3ccccc3)o2)cc(OC)c1OC`, the inhibition in experiment [1] was -4.83%; in experiment [2] it was -0.3%; in [3] it was -0.52%; in experiment [4] it was -1.31%; in experiment [5] it was -0.61%; in experiment [6], -1.91%. For the same compound, the inhibition is -0.07% in experiment [7], -0.92% in experiment [8], 7.2% in experiment [9] and -5.44% in experiment [10].

Take `CN1CCN(CCCNc2nc3ccc(Oc4ccc(NC(=O)Nc5cc(C(F)(F)F)ccc5F)cc4)cc3[nH]2)CC1`: the inhibition in experiment [1] turned out to be 0.74%; in [2], 3.77%; in experiment [3] it was 2.58%; in experiment [4], 1.22%; in experiment [5] it was 1.06%; in experiment [6] it was 1.62%. Also, the inhibition in experiment [7] was 2.65%; in [8] it was 1.27%; in experiment [9], 8.65%; in [10] it was -3.01%.

Turning to `Clc1ccc(CNc2nccc(-c3cnn4ncccc34)n2)cc1`, the inhibition in experiment [1] is 1.18%; in experiment [2] it was -2.27%; in experiment [3] it was -0.13%; in experiment [4], 0.78%; in experiment [5] it was 0.67%; in [6], -0.26%. The inhibition in experiment [7] is 0.29%; in [8], 8.39%; in experiment [9] it was 2.06%.

For `CCc1cccc(CC)c1/C=C/c1cncc(C(=O)NC)c1`, the inhibition in experiment [1] is -4.27%; in [2] it was 6.83%; in experiment [3], 2.08%; in experiment [4], 2.1%; in [5], 1.76%; in experiment [6] it was 2.61%. Further, the inhibition in [7] was 3.43%; in experiment [8], 8.04%; in [9] it was -1.06%; in [10] it was -5.49%.
